The source of these data is PubChem BioAssay AID743325 (National Center for Advancing Translational Sciences (NCATS), 2014).

Active and inactive are the calls of the source. Calls come from the whole dose curve. Square brackets hold non-standard residues; d marks the D form. Peptide text beside a SMILES is read from it. Orn = NCCC[C@H](N)C(=O)O

This test can be described thus: qHTS profiling of Chloroquine Analogs as inhibitors of Plasmodium falciparum (3D7) proliferation. Particulars: activity change, negative = inhibition: at 28.7 µM (top of the series) unless noted. The source says: Plasmodium falciparum is a virulent malarial parasite that kills 1-2 million people worldwide each year. Transmitted by mosquitoes, the sporozoite form of the parasite enters the blood stream to infect hepatocytes, where they become merozoites that infect red blood cells (erythrocytes). Within erythrocytes, merozoites begin a […] cycle of growth and division, after which the parasite is released to infect new red blood cells. Gametocytes, which form within erythrocytes as well, circulate in the bloodstream and are ingested by the mosquito, thereby completing the life cycle. To profile malarial isolates for differential chemical responses and to identify inhibitors of malarial growth, an assay that measures P. falciparum growth and replication within erythrocytes was employed. This assay uses a DNA binding fluorescent dye (SYBR Green) to detect parasite DNA following cell lysis. Because mature erythrocytes lack DNA, only Plasmodium-derived DNA is detected.
The SYBR Green viability assay was adapted from a method described previously (Plouffe et al., 2008). For screening 3 ul culture medium was dispensed into 1536 well black clear bottom plates (Aurora Biotechnologies) using a Multidrop Combi (Thermo Fisher Scientific Inc.), 23 nL compounds in DMSO were added by a pin tool (Kalypsys), and 5 ul of erythrocytes infected with P. falciparum (0.3% parasitemia, 2.5% hematocrit final concentration) were added. The plates were incubated at 37 C in a humidified incubator in 5% CO2 for 72 h, and 2 ul lysis buffer (20 mM Tris HCl, 10 mM EDTA, 0.16% saponin, 1.6% triton X, 10X SYBR Green I supplied as 10,000X […] by Invitrogen) was added to each well. The plates were mixed for 25 sec with gentle shaking and incubated overnight at room temperature in the dark. The following morning, fluorescence intensity at 485(14) nm excitation and 535(25) nm emission wavelengths was measured on an EnVision (Perkin Elmer) plate reader. Plate reads were normalized relative to the control inhibitor (0.29 uM artemisinin) and vehicle (DMSO) wells present on each plate and then corrected by an algorithm using vehicle-only control plates at the beginning and end of the compound plate stack.
A general note: In qHTS, concentration-response curves come from the screen itself.
`COc1cc2c(Nc3ccc(NC(=O)c4ccccc4)cc3)ncnc2cc1OCCCN1CCOCC1`: the activity change, negative = inhibition is -100%.

In the case of `O=C1C(=O)c2ccccc2C(O)=C1C1CCC(c2ccc(Cl)cc2)CC1` (configuration not stated), the Potency is 0.7 nM (active).

In the case of `COc1cc(NC(C)CCCN)c2ncccc2c1` (configuration not stated), the Potency was 902 nM (active).

Take `CCCC[C@@H]1C[C@@H](C(=O)NC([C@H](C)Cl)[C@H]2O[C@H](S)[C@H](O)[C@@H](O)[C@@H]2O)N(C)C1` (some centres not stated): the Potency entry is “inactive”.

`C[C@@H]1CCC2[C@@H](C)[C@@H](O)O[C@@H]3O[C@@]4(C)CC[C@@H]1[C@@]23OO4` (some centres not stated): the activity change, negative = inhibition was -101%.

For the compound `Cc1oncc1C(=O)Nc1ccc(C(F)(F)F)cc1`, the Potency entry is “inactive”.

With `O[C@H](c1cc(C(F)(F)F)nc2c(C(F)(F)F)cccc12)[C@H]1CCCCN1`, the Potency result was “inactive”.

As to `CNC(=O)c1cc(Oc2ccc(NC(=O)Nc3ccc(Cl)c(C(F)(F)F)c3)cc2)ccn1`, the activity change, negative = inhibition is -100%.

Regarding `C=CCON=C(C[C@H]1O[C@@H]2O[C@]3(C)CC[C@@H]4[C@H](C)CC[C@@H]([C@H]1C)[C@@]24OO3)[C@H]1O[C@@H]2O[C@]3(C)CC[C@H]4[C@H](C)CC[C@@H]([C@@H]1C)[C@@]24OO3`, the activity change, negative = inhibition was -102%.

Take `CCN(CC)CCOc1ccc2c(=O)c3ccc(Cl)cc3n(CCN(CC)CC)c2c1`: the activity change, negative = inhibition was -101%.

As to `Cn1cncc1[C@@](N)(c1ccc(Cl)cc1)c1ccc2c(c1)c(-c1cccc(Cl)c1)cc(=O)n2C`, the Potency was 1680 nM (active).

Take `CC[C@H]1OC(=O)[C@H](C)[C@@H](O[C@H]2C[C@@](C)(OC)[C@@H](O)[C@H](C)O2)[C@H](C)[C@@H](O[C@@H]2O[C@H](C)C[C@H](N(C)C)[C@@H]2O)[C@](C)(O)C[C@@H](C)CN(C)[C@H](C)[C@@H](O)[C@]1(C)O`: the Potency is 9430 nM (active).

Turning to `CC(=O)O[C@@]12CO[C@@H]1C[C@H](O)[C@@]1(C)C(=O)[C@H](O)C3=C(C)[C@@H](OC(=O)[C@H](O)[C@@H](NC(=O)OC(C)(C)C)c4ccccc4)C[C@@](O)([C@@H](OC(=O)c4ccccc4)[C@H]21)C3(C)C`, the Potency entry was “inactive”.

With `CO[C@H]1O[C@@H]2O[C@@]3(C)CC[C@@H]4[C@@H](C)CC[C@@H]([C@H]1C)[C@@]24OO3`, the Potency result was “inactive”.

For the compound `O=CN(O)CCCP(=O)(O)O`, the Potency was 530 nM (active).

Turning to `OB1OCc2cc(F)ccc21`, the Potency entry was “inactive”.

`CSc1cccc(NC(=O)CC[C@H]2O[C@@H]3O[C@]4(C)CC[C@H]5[C@H](C)CC[C@@H]([C@@H]2C)[C@@]35OO4)c1`: the Potency was 21.1 nM (active).

Turning to `C[C@H](N)CN1CCc2ccc(Br)cc21`, the Potency was 1680 nM (active).

For the compound `O=C(Nc1ccc(Cl)cc1)Nc1ccc(Cl)c(Cl)c1`, the activity change, negative = inhibition was -102%.

Regarding `CCN(CC)CCCC(C)Nc1ccnc2cc(Cl)ccc12` (configuration not stated), the activity change, negative = inhibition was -99%.

In the case of `O=C(C[C@@H]1NCCC[C@@H]1O)Cn1cnc2ccccc2c1=O`, the Potency is 2.7 nM (active).

Consider `CC[C@@H](C)[C@H]1O[C@]2(CC[C@H]1C)C[C@@H]1C[C@@H](CC=C(C)[C@@H](O[C@H]3C[C@H](OC)[C@@H](O[C@H]4C[C@H](OC)[C@@H](O)[C@H](C)O4)[C@H](C)O3)[C@@H](C)C=CC=C3CO[C@@H]4[C@H](O)C(C)=C[C@@H](C(=O)O1)[C@]34O)O2`, for which the activity change, negative = inhibition was -99.9%.

Regarding `CCCC(=O)O[C@]1(C(=O)CCl)[C@H](C)C[C@@H]2[C@H]3CCC4=CC(=O)C=C[C@]4(C)[C@@]3(F)C(=O)C[C@@]21C`, the activity change, negative = inhibition was -101%.

As for `COc1ccc(CCN(C)CCCC(C#N)(c2ccc(OC)c(OC)c2)C(C)C)cc1OC` (configuration not stated), the Potency entry was “inactive”.

As for `C[C@@H]1[C@@H](CC(C[C@H]2O[C@@H]3O[C@]4(C)CC[C@@H]5[C@H](C)CC[C@@H]([C@H]2C)[C@@]35OO4)C[S+](=O)([O-])c2ccc(COC(=O)N(C)C)cc2)O[C@@H]2O[C@]3(C)CC[C@H]4[C@H](C)CC[C@@H]1[C@@]24OO3` (some centres not stated), the Potency result is “inactive”.

Take `CN([C@@H](Cc1ccc(OS(=O)(=O)c2cccc3cnccc23)cc1)C(=O)N1CCN(c2ccccc2)CC1)S(=O)(=O)c1cccc2cnccc12`: the Potency was 237 nM (active).

Turning to `C[C@@H]1[C@@H](CC(C[C@H]2O[C@@H]3O[C@]4(C)CC[C@@H]5[C@H](C)CC[C@@H]([C@H]2C)[C@@]35OO4)C(=O)NCc2ccc(F)cc2)O[C@@H]2O[C@]3(C)CC[C@H]4[C@H](C)CC[C@@H]1[C@@]24OO3` (some centres not stated), the activity change, negative = inhibition was -101%.

Turning to `C[N+]1(C)CCC(=C(c2ccccc2)c2ccccc2)CC1`, the activity change, negative = inhibition is -94.2% [at 14.2 µM].

Regarding `COC(=O)C1C2CC3c4[nH]c5cc(OC)ccc5c4CCN3CC2CC(OC(=O)c2cc(OC)c(OC)c(OC)c2)C1OC` (configuration not stated), the activity change, negative = inhibition was -101% [at 57.5 µM].

With `Clc1ccc(COC(Cn2ccnc2)c2ccc(Cl)cc2Cl)c(Cl)c1` (configuration not stated), the activity change, negative = inhibition was -97.6% [at 14.2 µM].

With `CC(C)C[C@@H]1NC(=O)[C@H](CCCN)NC(=O)[C@H](C(C)C)NC(=O)[C@@H]2CCCN2C(=O)[C@@H](Cc2ccccc2)NC(=O)[C@H](CC(C)C)NC(=O)[C@H](CCCN)NC(=O)[C@H](C(C)C)NC(=O)[C@@H]2CCCN2C(=O)[C@@H](Cc2ccccc2)NC1=O` (cyclo(V[Orn]L[dF]PV[Orn]L[dF]P)), the activity change, negative = inhibition is -102%.

For the compound `C=CC(C)=C[C@@]1(C)SC(=O)C(C)=C1O`, the Potency entry was “inactive”.

With `C[C@H]1c2cccc(O)c2C(O)=C2C(=O)[C@]3(O)C(O)=C(C(N)=O)C(=O)[C@@H](N(C)C)[C@@H]3[C@@H](O)[C@@H]21`, the Potency is 8410 nM (active).

Consider `C[C@H]1[C@@H](CCC(=O)Nc2ccc(F)cc2)O[C@@H]2O[C@]3(C)CC[C@@H]4[C@H](C)CC[C@@H]1[C@@]24OO3`, for which the activity change, negative = inhibition was -100%.

Regarding `CCN(CC)CCOCCOC(=O)C(CC)(CC)c1ccccc1`, the Potency result was “inactive”.

`CN(C)CCOC(c1ccccc1)c1ccccc1`: the Potency entry is “inactive”.

As to `COCC(=O)O[C@]1(CCN(C)CCCc2nc3ccccc3[nH]2)CCc2cc(F)ccc2[C@@H]1C(C)C`, the activity change, negative = inhibition was -102%.
